For 12 compounds, growth results are on record in PubChem BioAssay (NCI).

Several values for one entry are separate records, joined by “and”; a condition that tells them apart may be missing. Equal values may be shown once. About 83,000 compounds went through this panel and 20% of them were active in at least one assay; those are over-represented in the sample as a whole.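 Results are percent growth after 48 hours of single-concentration exposure. 100 means growth as in untreated cells, lower positive values show inhibition; negative values down to -100 show cell death.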 A number with no mark means an inactive call. Activity calls are given as the source filed them. How the source made its calls: active means growth percent below 10; inactive means the rest.

Among the test systems are NCI-H23 lung; NCI-H226 lung; NCI-H322M lung; HOP-62 NSCLC; NCI-H460 lung; HOP-92 NSCLC; NCI-H522 lung; A549/ATCC NSCLC; 786-0 renal; COLO 205 colon.
Test in all cases: NCI-60 one-dose screen, 48 h (100 = growth as untreated, 0 = no growth, -100 = all killed)
Holding throughout (conditions): 10 µM unless noted

As to `Cc1nc2sccn2c1-c1nnc(SCC(C)C)o1`, the growth in the assay with NCI-H23 lung is 85.9%; in the assay with NCI-H226 lung it was 62%; in the assay with NCI-H322M lung, 82.1%; in the assay with HOP-62 NSCLC, 95.2%; in the assay on NCI-H460 lung, 97%; in the assay on HOP-92 NSCLC it was 64.4%. In addition, the growth was 71.5% in the assay on NCI-H522 lung, 91.3% in the assay on A549/ATCC NSCLC, 82.3% with 786-0 renal and 106% in the assay on COLO 205 colon.

Regarding `CCCSc1nnc(-c2sc3nc4ccccc4n3c2C)o1`, the growth is 111% with NCI-H23 lung; 106% with NCI-H226 lung; 102% with NCI-H322M lung; 132% in the assay on HOP-62 NSCLC; 103% in the assay with NCI-H460 lung; 101% with HOP-92 NSCLC. The growth is 100% in the assay with NCI-H522 lung, 99.8% in the assay on A549/ATCC NSCLC, 81.5% in the assay on 786-0 renal and 131% in the assay on COLO 205 colon.

Take `Cc1ccc(C2CC(c3ccc(NC(=O)Nc4ccccc4)cc3)=NN2c2ccc(S(N)(=O)=O)cc2)cc1` (stereo not given): the growth with NCI-H23 lung is -95.8% (active); with NCI-H226 lung, -80.4% (active); in the assay with NCI-H322M lung, -96.5% (active); with HOP-62 NSCLC, -72.9% (active); in the assay with NCI-H460 lung, -86.1% (active); in the assay on HOP-92 NSCLC, -81.3% (active). For the same compound, the growth in the assay with NCI-H522 lung is -84% (active); in the assay on A549/ATCC NSCLC, -61.4% (active); in the assay on 786-0 renal it was -87.9% (active); in the assay with COLO 205 colon it was -66.3% (active).

In the case of `CC(C)(C)OC(=O)N1CCC2(CC1)Oc1ccccc1[C@H]1CC(c3ccc(Br)cc3)=NN12`, the growth with NCI-H23 lung was 80.9%; in the assay on NCI-H226 lung, 79%; in the assay on NCI-H322M lung, 86.6%; in the assay on HOP-62 NSCLC, 77%; in the assay with NCI-H460 lung it was 66.6%; with HOP-92 NSCLC it was 67.5%. In addition, the growth was 74.4% in the assay with NCI-H522 lung, 67.4% in the assay on A549/ATCC NSCLC, 76.8% in the assay with 786-0 renal and 101% in the assay on COLO 205 colon.

`Cc1ccc(C(C(=O)NC2CCCCC2)N(Cc2ccccc2Cl)C(=O)c2ccc(CN3CCOCC3)o2)o1` (stereo not given): the growth in the assay on NCI-H23 lung was 93.8%; in the assay with NCI-H226 lung, 101%; in the assay with NCI-H322M lung, 105%; in the assay on HOP-62 NSCLC it was 107%; with NCI-H460 lung, 99.9%; with HOP-92 NSCLC it was 91.3%. In addition, the growth in the assay on NCI-H522 lung is 78.7%; in the assay on A549/ATCC NSCLC, 98.5%; with 786-0 renal it was 82.8%; in the assay on COLO 205 colon, 121%.

Regarding `ClC(Cn1ncc2c(Nc3cccc(Br)c3)nc(SCCN3CCOCC3)nc21)c1ccc(Br)cc1` (stereo not given), the growth in the assay with NCI-H23 lung is -20.2% (active); with NCI-H226 lung, 32.2%; in the assay on NCI-H322M lung, 47.5%; with HOP-62 NSCLC, -12.9% (active); with NCI-H460 lung it was 27.6%; in the assay with HOP-92 NSCLC it was -18.9% (active). Moreover, the growth in the assay on NCI-H522 lung is 13.9%; in the assay on A549/ATCC NSCLC, 15.7%; with 786-0 renal, -66.5% (active); in the assay on COLO 205 colon it was -79.2% (active).

With `Cc1cc(Cl)ccc1NC(=O)Nc1ccc(-c2ccc3c(c2)NC(=O)/C3=C\c2ccc[nH]2)cc1`, the growth with NCI-H23 lung is 74.4%; in the assay on NCI-H226 lung, 107%; in the assay on NCI-H322M lung, 98.6%; in the assay on HOP-62 NSCLC, 99.6%; with NCI-H460 lung, 66.8%; in the assay with HOP-92 NSCLC it was 115%. Besides, the growth was 103% in the assay with NCI-H522 lung, 105% in the assay on A549/ATCC NSCLC, 105% with 786-0 renal and 130% with COLO 205 colon.

For the compound `COc1cc2cc(C(=O)N3C[C@@H](CCl)c4c3cc(OC(=O)N(C)CCSSCCN3CCOCC3)c3ccccc43)[nH]c2c(OC)c1OC`, the growth in the assay on NCI-H23 lung was -66.9% (active); with NCI-H226 lung, -17.2% (active); with NCI-H322M lung, 1.49% (active); with HOP-62 NSCLC it was -49.4% (active); in the assay with NCI-H460 lung, 0.904% (active); with HOP-92 NSCLC, -16.1% (active). Moreover, the growth in the assay on NCI-H522 lung was -42.8% (active); in the assay with A549/ATCC NSCLC it was -9.46% (active); in the assay with 786-0 renal, -65% (active); in the assay on COLO 205 colon it was -80.4% (active).

With `CC1CCc2c(sc3nc(SCC(=O)c4cccc([N+](=O)[O-])c4)n(-c4ccccc4)c(=O)c23)C1` (stereo not given), the growth in the assay with NCI-H23 lung is 47.4%; in the assay on NCI-H226 lung, 66.6%; in the assay on NCI-H322M lung it was 97.9%; in the assay with HOP-62 NSCLC, 77.7%; with NCI-H460 lung, 97.1%; with HOP-92 NSCLC it was 85.5%. In addition, the growth in the assay with NCI-H522 lung was 54.3%; in the assay on A549/ATCC NSCLC, 89.7%; in the assay with 786-0 renal it was 56.6%; in the assay on COLO 205 colon, 106%.

`COc1ccc(Nc2ncnc3sc4c(c23)CCN(Cc2ccccc2)C4)cc1`: the growth was 91.8% in the assay on NCI-H23 lung; 84.3% with NCI-H226 lung; 93.7% in the assay on NCI-H322M lung; 81.9% with HOP-62 NSCLC; 71% with NCI-H460 lung; 85.7% in the assay on HOP-92 NSCLC. Further, the growth is 63.2% in the assay on NCI-H522 lung, 77.3% with A549/ATCC NSCLC, 76.4% in the assay with 786-0 renal and 106% in the assay with COLO 205 colon.

Take `CCc1ccc(SC2c3cc(OC)ccc3Oc3nc(N)c(C#N)c(N)c32)cc1` (stereo not given): the growth in the assay with NCI-H23 lung was -5.83% (active); in the assay with NCI-H226 lung, -6.69% (active); in the assay on NCI-H322M lung, -48% (active); in the assay on HOP-62 NSCLC, 1.33% (active); with NCI-H460 lung it was 3.96% (active); in the assay with HOP-92 NSCLC, -38.5% (active). The growth is -8.76% (active) in the assay on NCI-H522 lung, -41.2% (active) with A549/ATCC NSCLC, -54.6% (active) in the assay with 786-0 renal and -68.9% (active) in the assay with COLO 205 colon.

Turning to `CSc1ccc(OCc2nc3ccccc3n2-c2cccc(NS(C)(=O)=O)c2)cc1`, the growth in the assay on NCI-H23 lung is 92.3% and 81.1%; with NCI-H226 lung, 100% and 88.1%; in the assay with NCI-H322M lung it was 106% and 105%; in the assay with HOP-62 NSCLC, 114% and 75.1%; in the assay with NCI-H460 lung it was 114% and 73.3%; in the assay with HOP-92 NSCLC, 80.1% and 93.1%. Moreover, the growth in the assay on NCI-H522 lung is 105% and 96.7%; with A549/ATCC NSCLC, 104% and 87.1%; with 786-0 renal, 114% and 97.3%; with COLO 205 colon, 120% and 91.4%.
